Source: PubChem BioAssay (several laboratories)
TROY NFkB inh = inhibitors of TROY-driven NF-kB signaling, primary screen, Q293 LMP1-TROYcd cells, NF-kB luciferase, uHTS. Q293 LMP1-TROYcd NF-kB luciferase reporter, 4 h. inhibition, % at 10 µM. 0.98% of 360,000 active;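 active means compounds whose plate-normalised and pattern-corrected inhibition of the luciferase reporter signal at the single screening dose is 50% or more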
LMP1 NFkB inh = EBV LMP1-driven NF-kappaB luciferase reporter inhibitors, primary screen, cell-based, luminescence, single point | LMP1-induced NF-kappaB luciferase reporter cells | inhibition, % at 12.5 µM | 0.69% of 350,000 active | AID 504558, 2011; in the data active means inhibition above about 41%; inconclusive means no clear call, values can overlap the other calls;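 further: 0% = neutral control wells and 100% = reference inhibitor control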
TWEAK-Fn14 inh = inhibitors of TWEAK-Fn14 signaling, primary screen, luciferase reporter cells, uHTS. TWEAK-stimulated Fn14 reporter cells, luciferase luminescence, 8 h. inhibition, % at 10 µM. 2% of 360,000 active. AID 1159606, 2016; in the data active means inhibition above about 50%
Peg3 promoter = Peg3 promoter-driven luciferase inhibitors, primary screen, cell-based, HeLa, luciferase luminescence; HeLa PEG-Prom luciferase reporter, overnight; inhibition, % at 20 µM; 1.7% of 360,000 active; AID 588405, 2011;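 active means inhibition of at least 50% at 20 µM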
HIF-2a block = HIF-2a reporter inhibitors, primary screen, luminescence, 786-0 RCC cells. 0.72% of 360,000 active. AID 624352, 2012. 786-0 RCC cells HIF-2a reporter, luciferase luminescence, overnight. inhibition, % at 18.8 µM;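 active means inhibition of the luminescence signal of 40% or more relative to plate controls, in a single-dose primary screen at 18.75 µM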
TRPM1 prom inh = inhibitors of MITF-dependent TRPM1 promoter reporter, primary screen, cell-based, SK-MEL-5, single point, luciferase; SK-MEL-5 TRPM1 promoter luciferase, 24 h; inhibition, % at 12.5 µM; 0.83% of 330,000 active; AID 488899, 2010;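 active means mean inhibition across replicates of 60% or more, whatever share of single replicates reaches that level; inconclusive means some that reach 60%, reason not given; inactive means mean inhibition across replicates below 60%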
* marks the source's active call; other numbers are inactive results; ? = inconclusive; . = no result shown. The list is not random: actives were taken first. Their share in the collection is about 4%.

SMILES	TROY NFkB inh	LMP1 NFkB inh	TWEAK-Fn14 inh	Peg3 promoter	HIF-2a block	TRPM1 prom inh
COc1cc(CNC(=O)c2ccccc2NC(=O)C2=C(C)OCCS2)cc(OC)c1OC	-7.6	7.2	1.1	12.8	6.3	16.4
Cc1ccc(-c2cc(C(=O)N3CCN(c4ncccn4)CC3)c3cc(Br)ccc3n2)o1	-5.8	-9.3	20.8	52.1*	10.0	-14.4
COc1ccc(CC(N)c2csc(NC(=O)c3ccccc3)n2)cc1 (stereo not given)	2.8	.	-4.2	11.2	4.1	.
O=C1NC[C@H](CCCCN2C[C@H](Cc3ccc(O)cc3)N(CCc3ccc(O)cc3)C(=O)C2=O)N(Cc2ccccc2)C1=O	6.9	.	3.5	.	9.1	.
CCOC(=O)NCc1ccc(CNC(=O)OCC)cc1	.	1.6	73.4*	10.8	10.8	-0.2
Cc1ccc(C(=O)N/N=C/c2c(O)ccc3ccccc23)cn1	-9.8	64.7*	8.8	45.1	-34.1	59.9
COc1ccc(C(=O)Nn2c(C)nc3ccccc3c2=O)cc1Br	-29.1	0.3	5.1	19.9	13.4	5.1
C#CCOCCOCCOCCNc1nc(N2CCN(C(=O)CCCCCCCCCCNC(=O)[C@@H](CCSC)n3cc(CCO)nn3)CC2)nc(N2CCN(C(=O)CCCCCCCCCCNC(=O)[C@H](CO)n3cc(CCCCCN)nn3)CC2)n1	-5.3	6.7	-22.6	-8.6	12.4	10.2
O=C(NC(c1ccc(Cl)cc1)c1cc(Cl)c2cccnc2c1O)c1cccnc1 (stereo not given)	3.2	?	18.1	65.7*	19.9	40.5
Cc1cccc(-c2noc(CCCC(=O)NC3CCCC3)n2)c1	-4.2	2.5	-5.2	6.6	12.5	16.3
Cc1cc(C(=O)COC(=O)c2ccc[nH]c2=O)c(C)n1C1CC1	19.4	2.1	30.7	-81.7	-36.6	-18.3
COc1cccc(CNc2ccc3c(c2)CCC3)c1	43.9	-6.4	51.4*	-147.9	-109.8	-17.5
Cc1cc(=O)[nH]c(N/N=C/c2ccccn2)n1	-6.9	16.1	-3.6	19.2	-97.1	28.9
CC(C)NC(=O)COC(=O)c1cc(F)c(F)cc1Cl	4.2	-2.6	9.6	4.7	7.0	0.4
COc1ccc(NC(=O)COC(=O)CNC(=O)COc2ccccc2)cc1OC	-8.3	-0.8	-2.7	4.8	-3.6	-3.6
Cc1sc2ncnc(N/N=C/c3ccccc3O)c2c1C	-56.6	42.8*	7.7	-31.3	-177.0	16.9
c1ccc(-c2nnc(-c3ccccn3)s2)nc1	27.8	46.8*	80.9*	-38.3	-33.8	20.5
COc1ccc(C(=O)Nn2c(SCC(=O)NC3CCCC3)nc3ccccc3c2=O)cc1	78.5*	12.5	78.5*	-30.9	5.6	-25.6
COc1ccc(C(CCNCc2ccc(OC(C)C)cc2)c2ccccc2OC)cc1 (stereo not given)	8.7	-9.7	-17.2	101.9*	11.5	86.8*
COc1ccc(NC(C)=O)cc1S(=O)(=O)Nc1ccc2c(c1)OCCO2	53.4*	-3.9	56.6*	10.1	14.2	4.3
O=C(Cn1c(NCCO)nc2ccccc21)Nc1ccc2c(c1)OCCCO2	-8.7	4.7	7.5	6.5	0.9	-5.1
COc1cc(NC(=O)c2cc(-c3ccccc3)nc3c2cnn3C(C)C)cc(OC)c1OC	23.4	2.2	55.4*	46.9	8.7	8.2
CCCOC(=O)CC1C(=O)NCCN1C(=O)OC(C)(C)C (stereo not given)	-3.5	2.8	12.7	-3.2	12.3	4.5
Cc1ccccc1C(=O)N1CCN(c2ccc(NC(=O)c3cccnc3)cc2)CC1	9.7	33.7	-37.1	0.3	17.9	-1.4
COc1cc(NC(=O)C2CC(c3ccccc3Cl)=NO2)cc(OC)c1OC (stereo not given)	10.1	15.4	14.3	20.3	13.1	4.6
SMILES	TROY NFkB inh	LMP1 NFkB inh	TWEAK-Fn14 inh	Peg3 promoter	HIF-2a block	TRPM1 prom inh
CC(=O)C1=C(C)OC(N)=C(C#N)C1c1cccc2ccccc12 (stereo not given)	17.6	-3.3	14.4	16.8	8.4	8.2
COc1ccc(C(=O)NCc2ccc3c(c2)cc(C)n3C)cc1OC	-14.2	3.8	-17.4	11.7	6.0	-3.2
O=C(COC(=O)C1=COCCO1)Nc1ccccc1Oc1ccccc1	11.4	7.7	64.4*	-0.8	-1.1	13.1
CCN(CC)C(=O)c1cccc(NC(=O)c2cc(C3CC3)nc3c2cnn3C(C)C)c1	8.9	3.5	7.6	20.0	15.8	.
Cc1cnc(CNC(=O)CC2C(=O)NCCN2Cc2cccc(F)c2F)cn1 (stereo not given)	0.5	0.0	10.5	-3.3	0.6	-0.2
CCOC(=O)c1c(NC(N)=O)sc(C)c1C	17.2	3.1	1.4	-11.2	18.4	12.2
CC12CCC(=O)N1C(C(=O)NNC(=O)COc1cccc(C(F)(F)F)c1)CS2 (stereo not given)	-13.9	8.1	-12.2	5.6	0.5	2.5
COc1ccc(OCC(=O)N2CCN(c3nnc(-c4ccccc4)c4ccccc34)CC2)cc1	27.5	9.3	7.1	17.0	18.9	5.3
COc1ccc(NC(=O)CSc2nnc(-c3ccccc3)n2N)cc1	4.8	-6.0	0.3	-3.3	20.5	-4.3
Cc1ccc(CSc2nc3ccncc3[nH]2)cc1	-3.3	47.3*	38.2	-33.6	-19.0	-0.5
Cn1cccc1/C=N/n1c(-c2ccc(Cl)cc2Cl)n[nH]c1=S	3.2	84.1*	4.2	16.3	17.2	15.5
Cc1cc(=O)[nH]c(SCC(=O)c2ccc(F)c(C)c2)n1	-5.3	8.5	-24.0	4.2	-6.5	13.2
CCN(CC)CCNC(=O)c1ccc2c(c1NCCO)C(=O)c1ccccc1C2=O	42.5	.	87.3*	111.1*	61.6*	.
CCn1c(SCC(=O)c2cc(OC)ccc2OC)nnc1-c1ccncc1	-10.2	-12.8	6.3	70.3*	-0.3	4.0
CCOC(=O)/C(C#N)=C/c1cccc(C)c1	-2.3	3.8	15.5	72.6*	10.8	3.1
CCCN1CN(CCc2ccccc2)CNC1=S	-11.2	-1.0	103.7*	22.2	9.1	2.6
C=CC[C@H](CC(=O)N[C@H](CO)Cc1ccccc1)C(=O)N[C@@H](COC(=O)[C@@H](CC=C)CC(=O)OC(C)(C)C)Cc1c[nH]c2ccccc12	26.6	6.5	24.5	62.6*	7.2	-7.7
OC(CNCc1ccco1)Cn1c2ccc(Br)cc2c2cc(Br)ccc21 (stereo not given)	-10.2	-50.7	4.6	98.4*	-18.7	3.5
COc1cccc(C2=Cc3ccc(F)cc3C(CC(C)=O)N2c2ccc(-c3cncnc3)cc2)c1 (stereo not given)	-12.0	.	-16.6	.	24.4	.
